# Data as given in the supplement of paper PMC3334620.
# The full ranking holds about 33,000 sequences; the median of “E-score (-0.5 to 0.5)” is about -0.016, and the highest 2% start at about 0.31. The list comes from a sample in which the highest values are over-represented; it also holds similar and randomly drawn sequences.
# Target: Cst6 (UniProt P40535)
# Test: PBM E-score (8-mer binding enrichment) (E-score (-0.5 to 0.5)); higher = stronger / more preferred TF binding
# Conditions: protein concentration: 200 nM; construct: GST-DNA-binding domain
# Experimental: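 Universal 'all 10-mer' protein binding microarrays (Agilent AMADID 015681) probed with GST-tagged S. cerevisiae TFs (full-length or DBD) made by in vitro transcription/translation (PURExpress), about 100-200 nM. Bound TF was detected with fluorescent anti-GST. Each ungapped 8-mer (which stands for itself and its reverse complement) is scored by the PBM enrichment score (E-score), a modified Wilcoxon-Mann-Whitney statistic from -0.5 to +0.5, computed with the Universal PBM Analysis Suite. Scale: above 0.35 generally sequence-specific binding.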
# UniProt P40535, sequence (P40535 whole entry): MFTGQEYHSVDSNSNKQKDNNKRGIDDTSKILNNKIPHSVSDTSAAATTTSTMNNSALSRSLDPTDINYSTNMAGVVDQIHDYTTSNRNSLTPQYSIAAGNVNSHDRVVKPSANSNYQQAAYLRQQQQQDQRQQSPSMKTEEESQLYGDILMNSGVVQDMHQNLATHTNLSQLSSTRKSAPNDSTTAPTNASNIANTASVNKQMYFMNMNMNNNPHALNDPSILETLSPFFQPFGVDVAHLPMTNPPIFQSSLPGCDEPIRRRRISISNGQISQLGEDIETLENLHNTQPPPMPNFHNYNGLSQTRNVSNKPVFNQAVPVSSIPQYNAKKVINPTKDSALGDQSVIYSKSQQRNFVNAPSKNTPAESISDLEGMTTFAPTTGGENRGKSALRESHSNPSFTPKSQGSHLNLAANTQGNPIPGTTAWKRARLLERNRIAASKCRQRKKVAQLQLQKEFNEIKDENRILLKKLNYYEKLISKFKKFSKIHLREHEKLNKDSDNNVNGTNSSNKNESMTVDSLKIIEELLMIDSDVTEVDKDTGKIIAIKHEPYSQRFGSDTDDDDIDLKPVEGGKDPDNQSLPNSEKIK
row,Sequence,PBM E-score
1,CGTTTAAG,0.0111
2,AGTATGAT,0.235
3,CTACATAA,-0.0447
4,ATCATTGA,0.306
5,CACACAGG,0.0469
6,AATCGTCA,0.34
7,ATTACGTG,0.46
8,ACGCGTCC,-0.129
9,TCCCTCGA,-0.205
10,AAACGTCA,0.463
11,GTGCCGGA,-0.104
12,CCAAGCGA,-0.309
13,AGGGGCTG,-0.271
14,CACGTCAC,0.489
15,AATGTAAC,0.0559
16,AAGTCTTG,-0.0973
17,GTCATCCA,0.383
18,ATGTGGGG,-0.237
19,TCGTTACA,0.0818
20,ATCTTTAC,0.162
21,GGTCACAC,-0.0298
22,CAGTAGAG,-0.0984
23,ACATCTGC,-0.0513
24,ATGTCAGC,0.225
25,AGGTCACT,-0.0496

row,Sequence,PBM E-score
1,CCCTGAGA,-0.247
2,GCTTGATA,0.162
3,AGACCACC,-0.137
4,CACGGCGA,0.21
5,GTGATGAA,0.154
6,ATTCCATC,0.199
7,ATAATATG,0.273
8,ATCGGCTA,-0.138
9,TCATCACA,0.252
10,ATTACATA,0.396
11,GGAGCATA,-0.00076
12,CTCGTTCA,0.022
13,TCTTGCCA,-0.0736
14,TATGATGA,0.337
15,ACACCAAA,0.212
16,ATACAGAC,0.128
17,CCGTCACC,0.411
18,CTTACTGA,-0.0696
19,CGTGCGGA,0.0478
20,AGTCAAAT,0.0827
21,GTTACGAA,0.16
22,GTACCAGA,-0.199
23,ACTGCAGA,-0.0111
24,CTCATAGA,0.0631
25,CAAGGTTC,-0.155

row,Sequence,PBM E-score
1,CCCATAAA,-0.0662
2,CGTATGGC,0.23
3,CATTTATC,0.151
4,CTTGCGGC,-0.0317
5,CGGCATAA,0.135
6,AATTGTCG,0.0471
7,CACTTACC,0.0685
8,ATGTGGGC,-0.068
9,GGCCGTGA,0.14
10,ATTACATG,0.245
11,AGGATGCC,0.0165
12,GGGTCACC,-0.153
13,ACGGCATA,0.245
14,ATGGATAC,-0.0649
15,CATGCGAA,0.111
16,AAGCGTCA,0.336
17,GCCGTGCC,0.308
18,GTCTAGAA,-0.0503
19,CAGGATGC,-0.125
20,ATGATAAA,0.307
21,AATGACCT,0.25
22,ATAATAAA,0.325
23,CTGATGAC,0.292
24,CTGAAACA,-0.0169
25,ATTGGCAG,-0.165

row,Sequence,PBM E-score
1,CCCCTACG,-0.298
2,CGTAATCA,0.427
3,ACCGTGCC,0.0391
4,CACATCAA,0.162
5,ATACGGGC,-0.204
6,AGAGGATC,-0.18
7,ACCGTAAG,0.109
8,ACATCACG,0.303
9,AAGACGAG,-0.203
10,ATCATTTG,0.165
11,CATCATGA,0.363
12,CTTGTTAC,0.0412
13,CTGCGTCC,-0.11
14,CATTGACA,0.0835
15,GGGTGTAC,-0.185
16,GCGATGAC,0.413
17,GTCATCGA,0.348
18,AAATAATC,0.178
19,GCCATGAC,0.284
20,CATATATG,0.341
21,ACTGATGA,0.173
22,CAGGGTTA,-0.124
23,CACAGGAA,-0.0714
24,TTACATAA,0.433
25,GGACGTAA,0.279

row,Sequence,PBM E-score
1,GACATGAC,0.275
2,AATCACCC,-0.00614
3,CGTCATGC,0.472
4,ACTCAAGT,-0.053
5,AATCCCTC,-0.0193
6,ACATCACC,0.417
7,ATTACAAC,0.226
8,CGTAGATC,0.143
9,CGTCGTCA,0.258
10,CTCAGACC,-0.22
11,ACGATGAC,0.387
12,GAAGAACA,0.131
13,AAATTCGG,0.0235
14,CATGTCAC,0.36
15,GGCAGGCC,-0.332
16,CTCACCAA,0.102
17,AATGTAAT,0.347
18,GCGATGCA,-0.255
19,CAGACATA,0.131
20,CCCTAGGA,-0.295
21,CAGTGTGA,0.158
22,CTCATCGA,-0.0055
23,CCGTGACA,0.15
24,GAAATGAA,0.237
25,GTGTAATA,0.214

row,Sequence,PBM E-score
1,CCTGCGCG,-0.0722
2,TATGACAA,0.25
3,GTAAATAA,0.176
4,AGGTTGAC,0.0459
5,CCGTAAGG,-0.113
6,CCGAGTTC,-0.063
7,ACTGTCAT,0.0752
8,AACGTCGA,0.133
9,AATCATCG,0.039
10,AATGATAA,0.347
11,AACGCACG,0.179
12,AGAAAAAT,0.17
13,ATAATCTA,0.0831
14,CGTGCGGC,0.321
15,AATGTCAC,0.308
16,AAGCCTGT,-0.0963
17,ATAGTCGA,0.168
18,TGAGCTCA,0.374
19,AGGTCCAT,-0.0689
20,AGTGAGAA,0.149
21,ATGCCTCG,0.317
22,AGCGTCCT,-0.276
23,CCTACGTA,0.297
24,ACACGGCT,0.266
25,GATCATGC,-0.137

row,Sequence,PBM E-score
1,CCTGGATC,-0.334
2,CAATATCA,0.126
3,CAAACGCG,0.0743
4,ATACGTAG,0.186
5,CAGTGACA,0.248
6,CATCATAG,0.326
7,AGTACGTC,0.205
8,ACCGCAGG,-0.104
9,CATCATCG,0.333
10,TTATTAAA,0.264
11,CGTATGAC,0.443
12,GTCACCAC,0.373
13,AACTCGAG,-0.0652
14,AAGTAATC,0.179
15,CGATTACA,0.13
16,CCGCGCGA,0.255
17,TCCGTAAA,-0.0237
18,CCGGGCGC,-0.213
19,AGCGTCAG,0.177
20,ATGAAATA,0.283
21,AGGCTGGC,-0.195
22,ATACGGCC,0.138
